Assay results reported in PubChem BioAssay (NCATS).
Values joined by “and” are separate entries in the source; they are usually repeats but may differ in a detail not shown here. Equal values may be shown once. Results filed as inconclusive are left out. Active and inactive are the calls of the source. Unless noted, calls follow the shape of the dose curve; as a rule, active = well fitted curve in the direction sought with a large enough effect; inconclusive = small, poorly fitted or top-dose-only effect, or another doubt; inactive = no such curve, though single readings can be large; an effect the other way counts as inactive or inconclusive.

Legend:
[1] = qHTS profiling of the MIPE4 collection as inhibitors of Plasmodium falciparum (3D7) proliferation (AID 743344; call rule not given here;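 also: scaled between DMSO vehicle wells and 0.29 µM artemisinin as full inhibition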); details: P. falciparum 3D7 in erythrocytes, SYBR Green DNA fluorescence, 72 h; at 28.5 µM unless noted
Outline: (§1)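 Erythrocytes infected with P. falciparum (0.3% parasitemia, 2.5% hematocrit) incubated with compounds 72 h at 37 C, 5% CO2. Lysis with saponin/Triton buffer containing SYBR Green I, overnight at room temperature in the dark; DNA fluorescence (485/535 nm) normalised to 0.29 uM artemisinin and DMSO.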

[2] = qHTS profiling of the MIPE4 collection as inhibitors of Plasmodium falciparum (DD2) proliferation (AID 743345; call rule not given here); details: P. falciparum Dd2 in erythrocytes, SYBR Green DNA, 72 h; at 28.5 µM unless noted
Outline: as §1

[3] = qHTS profiling of the MIPE4 collection as inhibitors of Plasmodium falciparum (DD2) proliferation (Rep 2) (AID 743346; call rule not given here); details: P. falciparum Dd2 in erythrocytes, SYBR Green DNA, 72 h; at 28.5 µM unless noted
Outline: as §1

[4] = qHTS profiling of the MIPE4 collection as inhibitors of Plasmodium falciparum (HB3) proliferation (AID 743347; call rule not given here;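 also: plate controls were DMSO vehicle wells for no effect and artemisinin wells for full effect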); details: P. falciparum HB3 in erythrocytes, SYBR Green DNA, 72 h; at 28.5 µM unless noted
Outline: as §1

[5] = High-throughput drug toxicity screening in the BPDCN cell line Gen2.2 (AID 1224824; call rule not given here;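 also: cells exposed to compounds for 48 h before reading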); details: Gen2.2 BPDCN cells; at 45.8 µM (top of the series) unless noted
Outline: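 Gen2.2, 500 cells/well, phenol red-free RPMI/10% FBS/Pen-Strep; 48 h cpd, 37 °C/5% CO2; CTG lum, 15 min RT. Norm: DMSO = 100%, bortezomib 9.2 uM final = 0%.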

[6] = qHTS assay for measurement of the activity of small molecule inhibitors on Zika virus induced Caspase-3 activity in human iPSC derived neural progenitor cells (hNPCs) (AID 1224857); also: % of control where 0% means no effect; nearly all actives have a fitted effect of over 65% in size
Outline: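 After overnight (16–20 h) culture at 350 cells/well, hNPCs get compound, then ZIKV 2 FFU/cell one hour later. Six hours on, Caspase-Glo 3/7 is added and luminescence measured.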

[7] = qHTS assay for measurement of the activity of small molecule inhibitors on Zika virus induced Caspase-3 activity in human astrocytoma cells (AID 1224859);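 also: plate controls were ZIKV-infected untreated cells for no effect and uninfected cells for full effect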
Outline: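 Inhibition of Zika-induced caspase-3/7 activity: SNB-19 cells, 1 h compound pretreatment, ZIKV 2 FFU/cell for 6 h at 37 C, Caspase-Glo luminescence read-out.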

[8] = qHTS Screen of the MIPE 4.0 Collection Against Ewings Sarcoma (RDES) (AID 1259252); also: nearly all actives have a fitted effect of over 35% in size; also: potency is read from the fitted curve at half-maximal effect
Outline: (§2)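 After a 4 h attachment period in RPMI/5% FBS, cells were pin-dosed with test compounds; DMSO served as negative and 9.2 uM bortezomib (final) as positive control. Luminescent CellTiter-Glo signal at 48 h defined viability.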

[9] = qHTS Screen of the MIPE 4.0 Collection Against Ewings Sarcoma (TC71) (AID 1259253); also: nearly all actives have a fitted effect of over 40% in size; also: potency is read from the fitted curve at half-maximal effect
Outline: as §2

[10] = qHTS Screen of the MIPE 4.0 Collection Against Ewings Sarcoma (EW8) (AID 1259255); also: nearly all actives have a fitted effect of over 35% in size; also: potency is read from the fitted curve at half-maximal effect;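 as to viability: 100% = DMSO-treated cells and 0% = medium-only wells without cells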
Outline: as §2

[11] = qHTS Screen of the MIPE 4.0 Collection Against Ewings Sarcoma (TC32) (AID 1259256); also: nearly all actives have a fitted effect of over 45% in size; also: potency is read from the fitted curve at half-maximal effect
Outline: as §2

[12] = P-glycoprotein substrates identified in KB-8-5-11 adenocarcinoma cell line, qHTS therapeutic library screen (AID 1346987); also: nearly all actives have a fitted effect of over 65% in size; also: potency is read from the fitted curve at half-maximal effect
Outline: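 KB-8-5-11, a colchicine-selected P-gp-overexpressing KB-3-1 subline, was grown without colchicine for the assay. Cells were seeded at 500 cells/well, dosed in concentration-response and incubated 72 h at 37 degree C, 5% CO2. Viability was read by CellTiter-Glo luminescence.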

[13] = P-glycoprotein substrates identified in KB-3-1 adenocarcinoma cell line, qHTS therapeutic library screen (AID 1346986); also: nearly all actives have a fitted effect of over 60% in size
Outline: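 Cells seeded 500/well in DMEM/10% FCS; compounds pinned in dose-response; 72 h incubation; CellTiter-Glo added, 5 min, luminescence. KB-8-5-11 run ±tariquidar to test reversal of P-gp resistance.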

[14] = qHTS Assay for Identifying Gametocytocidal Compounds (AID 743244);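 also: % is scaled to controls: 0 for no effect and ±100 for the full control effect; actives lower the fluorescent signal which means gametocytes are killed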; details: P. falciparum 3D7 stage III-V gametocytes, alamarBlue, 72 h; max response: stronger effect = lower value
Outline: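 Using 20,000 stage III–V 3D7 gametocytes per well, compounds were incubated 72 h under 37 °C/5% CO2. Viability was then assessed by 24 h alamarBlue reduction, measured fluorometrically at 525/598 nm.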

[15] = qHTS profiling for inhibitors of Plasmodium falciparum (3D7) proliferation (AID 743322);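 also: infected erythrocytes exposed to compound for 72 h before lysis; 100% = DMSO vehicle wells and 0% = 0.29 µM artemisinin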; details: P. falciparum 3D7 proliferation; at 28.7 µM (top of the series)
Outline: as §1

[16] = qHTS profiling for inhibitors of Plasmodium falciparum (DD2) proliferation (AID 743323; call rule not given here); details: lower = more inhibition; at 28.7 µM (top of the series)
Outline: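 P. falciparum Dd2-infected erythrocytes (0.3% parasitemia, 2.5% hematocrit) exposed 72 h at 37 C, 5% CO2. Lysis with SYBR Green, overnight at room temperature, fluorescence 485/535 nm; normalized to 0.29 uM artemisinin and DMSO.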

[17] = qHTS profiling for inhibitors of Plasmodium falciparum (HB3) proliferation (AID 743324); details: Plasmodium falciparum HB3 blood-stage proliferation; at 28.7 µM (top of the series);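 also: 100% = DMSO vehicle wells and 0% = artemisinin-treated control wells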
Outline: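 P. falciparum HB3 grown in erythrocytes (0.3% parasitemia, 2.5% hematocrit final) with compound for 72 h at 37 C, 5% CO2. Parasite DNA detected by SYBR Green after saponin/triton lysis overnight; normalized to 0.29 uM artemisinin and DMSO.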

[18] = qHTS assay for cell viability of the p53RE-bla HCT-116 cell line (AID 743292); also: % is scaled to controls: 0 for no effect and ±100 for the full control effect; nearly all actives have a fitted effect of over 55% in size
Outline: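 After plating at 4,000 cells per well and a 5 h rest at 37 C, HCT-116 cells carrying p53RE-bla received test chemicals in DMSO. Sixteen hours later at 37 C, CellTiter-Glo was added and luminescence recorded following 30 min at room temperature.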

[19] = High-throughput drug toxicity screening in the BPDCN cell line Cal-1 (AID 1224825; call rule not given here); details: Cal-1 BPDCN cell viability, qHTS; at 45.8 µM (top of the series) unless noted
Outline: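 500 Cal-1 cells/well, RPMI + glutamine + 10% FBS (phenol red-free); cpd added by pin tool; 48 h, 37C, 5% CO2; CTG 15 min RT, lumi read. Normalised: DMSO 100%, bortezomib 9.2 uM 0%.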

| Structure (SMILES) | parasite growth, % of DMSO control [1] | parasite growth remaining, % of DMSO control (lower = more inhibition) [2] [%] | parasite growth, % of control (lower = inhibition) [3] | growth, % of control [4] | cell viability, % of control (lower = more cytotoxic) [5] | Potency [6] | Potency [7] | Potency [8] | Potency [9] | Potency [10] | Potency [11] | Potency [12] | Potency [13] | max response [14] | remaining parasite growth % (stronger effect = lower value) [15] [%] | activity, percent of control [16] [%] | remaining proliferation (% of control), lower = more inhibition [17] [%] | outcome [18] | viability (% of control) [19] [%] |
| --- | --- | --- | --- | --- | --- | --- | --- | --- | --- | --- | --- | --- | --- | --- | --- | --- | --- | --- | --- |
| CN1CCCN(C(=O)c2cccc(-c3ccc(C=C4C(=O)Nc5ccc(Cl)cc54)o3)c2)CC1 | 3.74% | 5.68 | 6.52% | 4.36% | 9.19% | inactive | inactive | 20.9 µM (active) | 16.6 µM (active) | 10.5 µM (active) | 18.7 µM (active) | 16.6 µM (active) |  |  |  |  |  |  |  |
| COc1cccc2c1C(=O)c1c(O)c3c(c(O)c1C2=O)C[C@@](O)(C(=O)CO)C[C@@H]3O[C@H]1C[C@H](N)[C@@H](O)[C@H](C)O1 | 3.7% | 4.88 | 4.28% | 2.54% | 8.09% | inactive | inactive |  | 0.187 µM (active) | 0.0296 µM (active) | 0.0042 µM (active) |  |  |  |  |  |  |  |  |
| OCc1ccccc1O[C@@H]1O[C@H](CO)[C@H](O)[C@H](O)[C@H]1O | 95.9% |  | 89.7% | 92.1% | 151% | inactive | inactive | inactive | inactive | inactive | inactive | inactive | inactive |  |  |  |  |  |  |
| CC(C)N1[N]C(=C2C=c3cc(O)ccc3=N2)c2c(N)ncnc21 | 9.52% | 13.1 | 10.7% | 3.6% | 2.36% | inactive | inactive | 1.87 µM (active) | 0.372 µM (active) | 0.418 µM (active) | 0.209 µM (active) | 0.105 µM (active) |  |  |  |  |  |  |  |
| C=CCNC1=C2C[C@@H](C)C[C@H](OC)[C@@H](O)[C@@H](C)C=C(C)[C@H](OC(N)=O)[C@@H](OC)C=CC=C(C)C(=O)NC(=CC1=O)C2=O | 5.05% | 7.22 |  | 4.67% | 6.66% |  | inactive | 6.62 µM (active) | 3.72 µM (active) | 10.5 µM (active) | 0.372 µM (active) | 3.72 µM (active) |  |  |  |  |  |  |  |
| O=C(NCc1ccccc1)[C@H](Cc1ccccc1)NC(=O)[C@@H]1O[C@@H]1C(=O)NCCc1ccc(O)cc1 | 17.3% | 44.7 | 16.7% | 33.6% | 49% | inactive | inactive | 1.05 µM (active) | 1.05 µM (active) | 1.05 µM (active) | 1.18 µM (active) | inactive |  |  |  |  |  |  |  |
| CC(Oc1ccc(O)cc1)(P(=O)(O)O)P(=O)(O)O | 64.8% | 101 | 64.2% | 98.7% | 123% | inactive | inactive | inactive | inactive | inactive | inactive | inactive |  |  |  |  |  |  |  |
| CC(C)[C@H](CO)Nc1nc(Nc2cccc(Cl)c2)c2ncn(C(C)C)c2n1 | 8.7% | 21.1 | 17.2% | 5.25% | 2.15% | inactive | inactive | 5.9 µM (active) | 7.43 µM (active) | 16.6 µM (active) | 10.5 µM (active) | 10.5 µM (active) and 20.6 µM (active) |  |  |  |  |  |  |  |
| C[C@]12C=CC(=O)N[C@@H]1CC[C@H]1[C@H]3CC[C@@H](C(=O)Nc4cc(C(F)(F)F)ccc4C(F)(F)F)[C@@]3(C)CC[C@@H]12 | 9.6% |  |  | 26.4% | 58.7% | inactive | inactive | inactive | inactive | inactive | inactive | inactive |  |  |  |  |  |  |  |
| COc1cc2c(cc1OC)[C@@H]1C(=O)c3ccc4c(c3O[C@@H]1CO2)C=CC(C)(C)O4 | 45.9% |  | 39.7% | 47.7% | 7.01% | inactive | inactive | 23.5 µM (active) | 23.5 µM (active) | 33.2 µM (active) | 0.0662 µM (active) | 5.17 µM (active) |  | -5.53% (inactive) | 39.1 | 44.5 | 17.6 |  |  |
| O=C(C=CC#Cc1cccc(NS(=O)(=O)c2ccccc2)c1)NO | 5.45% | 7.17 | 8.22% | 4.3% | 4.86% |  |  | 1.87 µM (active) | 1.32 µM (active) | 0.935 µM (active) | 0.833 µM (active) | 4.69 µM (active) |  |  |  |  |  |  |  |
| COC(=O)[C@@H]1CC2=CC(=O)CC[C@]2(C)[C@@]23O[C@@H]2C[C@@]2(C)[C@H](CC[C@@]24CCC(=O)O4)[C@@H]13 | 74.7% | 87.1 | 61.4% | 49.1% | 132% | inactive | inactive | inactive | inactive | inactive | inactive | inactive | inactive |  |  |  |  |  |  |
| CC(C=CC1=C(C)CCCC1(C)C)=CC=CC(C)=CC(=O)Nc1ccc(O)cc1 | 4.7% [at 57.5 µM] |  | 18.5% [at 57.5 µM] | 7.5% [at 57.5 µM] | 5.64% [at 92.2 µM] | inactive | inactive | 2.41 µM (active) | 5.4 µM (active) | 4.29 µM (active) | 12.1 µM (active) | 24.1 µM (active) |  |  |  |  |  | inactive |  |
| FC(F)(F)c1ccc(Nc2nc3ccc(Oc4ccnc(-c5ncc(C(F)(F)F)[nH]5)c4)cc3[nH]2)cc1 | 6.13% |  |  | 7.1% | 14.5% | inactive | inactive | 11.8 µM (active) | 13.2 µM (active) | 11.8 µM (active) | 9.35 µM (active) |  |  |  |  |  |  |  |  |
| Cn1cnc2c(F)c(Nc3ccc(Br)cc3F)c(C(=O)NOCCO)cc21 | 86.6% | 88 | 76.8% | 84.6% | 4.85% |  | inactive |  |  | inactive | inactive | inactive |  |  |  |  |  |  | 56.4 |
